From PubChem BioAssay AID1531 (NMMLSC, 2009)
Hit rate of the full screen: of about 290,000 compounds, about 3,300 (1.1%) were called active. What follows is part of a selection rich in actives, with near analogues and random picks from the rest. Values without a mark were called inactive. No stated cut-off is given here; in the data, active means binding response below about 67% or above about 130%; inconclusive means no clear call, values can overlap the other calls; inactive means in between.

What follows are compounds tested against Mitogen-activated protein kinase kinase kinase 2 (Homo sapiens) (UniProt Q9Y2U5) (assay: wildtype MEKK2 PB1-MEK5 interaction, increase or decrease – biochemical, multiplex bead flow cytometry, Alexa488-MEK5, primary screen (AID 1531)). Details: Alexa488-MEK5 binding to MEKK2 WT, at 10 µM, actives lie on both sides.
`C=CCOC(=O)C1=C[C@H](c2ccc(Br)cc2)C[C@H](OCCCCO)O1` showed a binding response (% of control) of 95%.
Work on `CCN1/C(=C/C(=S)Nc2ccccc2)Sc2ccccc21` yielded a binding response (% of control) of 87%.
`Cc1cc(-c2csc(N)n2)c(C)n1Cc1ccccc1` was tested, and the binding response (% of control) was 89%.
In the case of `O=[N+]([O-])c1ccc(N/N=C/c2ccccc2)cc1`, the binding response (% of control) is reported as 99%.
For `CC(NS(=O)(=O)c1ccc(Cl)cc1)C(=O)Nc1ccc2c(c1)OCCO2` (stereo not drawn), the binding response (% of control) was 97%.
Compound `OCC1(CCOc2ccccc2)CCN(Cc2cn[nH]c2-c2ccccc2)CC1` has a binding response (% of control) of 94%.
`Cc1ccc(Sc2cc(C(=O)c3ccccc3C(=O)O)ccc2[N+](=O)[O-])cc1` showed a binding response (% of control) of 95%.
For `CS(=O)(=O)N(CC(=O)N1CCN(Cc2ccccc2)CC1)c1ccc2c(c1)OCCO2`, the binding response (% of control) was 103%.
`CCOC(=O)C1CCN(c2ccc(C(=O)O)cc2[N+](=O)[O-])CC1` was tested, and the binding response (% of control) was 101%.
For `O=C(NCc1ccccn1)c1cc(Br)ccc1Cl`, the binding response (% of control) was 106%.
For `COc1cccc(OCC(=O)Nc2ccccc2C(N)=O)c1`, the binding response (% of control) was 115%.
In the case of `COCCNC(=S)Nc1cc(S(=O)(=O)N2CCOCC2)ccc1N1CCCCC1`, the binding response (% of control) is reported as 103%.
`Cc1cc(C)cc(OCC(=O)NCc2cc(C)nc3ccccc23)c1` showed a binding response (% of control) of 103%.
In the case of `CCOC(=O)Nc1ccc2c(c1)N(C(=O)CCCl)c1ccccc1[S@]2=O`, the binding response (% of control) is reported as 107%.
With `CN(C)CCCNC(=S)N1CCN(c2nc(-c3ccccc3)cs2)CC1` the binding response (% of control) was 149% (active).
With `COc1ccc(C2CC(=O)Nc3cc(C)c(C)cc32)c(OC)c1OC` (stereo not drawn) the binding response (% of control) was -2% [inhibitor] (active).
`COc1cccc(CC2(CO)CCN(Cc3cnc(-c4cccc(C)c4)nc3)CC2)c1` showed a binding response (% of control) of 98%.
`CC(=O)Nc1ccc(NC(=O)COc2ccc(-c3ccccc3)cc2)cc1` showed a binding response (% of control) of 97%.
For `C#CCOCCOCCOCCNc1nc(N2CCN(C(=O)C(Cc3ccc(O)cc3)n3cc(C(N)CC(C)C)nn3)CC2)nc(N2CCN(C(=O)C(Cc3ccc(O)cc3)n3cc(C(N)C(C)CC)nn3)CC2)n1` (stereo not drawn), the binding response (% of control) was 147% (active).
`Cc1ccc(-c2ccc(=O)n(CC(=O)NCCCN3CCCCC3)n2)cc1` gave a binding response (% of control) of 109%.
Compound `O=C(CN1CCOc2ccccc21)N1CCC(Cc2ccccc2)CC1` has a binding response (% of control) of 107%.
In the case of `CCCN1CCN(C(=O)CCCNC(=O)c2ccc(Cl)cc2)CC1`, the binding response (% of control) is reported as 100%.
In the case of `Cc1ccc(-c2nc(CSCC(=O)NC3CCN(Cc4ccccc4)CC3)c(C)o2)cc1`, the binding response (% of control) is reported as 107%.
Work on `Cc1cccc(N(C(=O)c2sc(C)nc2C)C(C(=O)NCC2CCCO2)c2ccccc2)c1` (stereo not drawn) yielded a binding response (% of control) of 106%.
With `COC(=O)c1ccc2c(C(C)(C)O)c(C(C)(C)O)[nH]c2c1` the binding response (% of control) was 88%.
With `O=C(Nc1ccc2c(c1)OCO2)c1sc2cc(Cl)ccc2c1Cl` the binding response (% of control) was 19% (active).
`Cc1cc(C(=O)NCCCc2ccccc2)no1` gave a binding response (% of control) of 99%.
With `COc1cc2c(cc1OC)C(c1ccccc1Br)NC(=O)C2` (stereo not drawn) the binding response (% of control) was 103%.
For `Oc1ccc(-n2nnnc2SCc2c(F)cccc2Cl)cc1`, the binding response (% of control) was 98%.
`COc1ccc(C(=O)NC(=S)N2CCNC(=O)C2CC(=O)OC(C)C)cc1` (stereo not drawn) gave a binding response (% of control) of 107%.
`Cc1cccc(NC(=O)c2cc([N+](=O)[O-])ccc2N2CCN(C)CC2)c1` gave a binding response (% of control) of 101%.
`COc1ccccc1OCC(O)CN1CCOCC1` (stereo not drawn) was tested, and the binding response (% of control) was 109%.
`CC(C)(C)NC(=O)c1ccc(Cn2cc(C(F)(F)F)ccc2=O)cc1` was tested, and the binding response (% of control) was 101%.
`CC1CN(C(=O)CCC(=O)NCCCN2CCC(Cc3ccccc3)CC2)c2cc(Cl)ccc2O1` (stereo not drawn) was tested, and the binding response (% of control) was 163% (active).
With `C#CCOCCOCCOCCNc1nc(N2CCN(C(=O)C([C@@H](C)CC)n3cc(C(N)COC(=O)C(F)(F)F)nn3)CC2)nc(N2CCN(C(=O)[C@H](CCCCN)n3cc(C(N)CC(C)C)nn3)CC2)n1` (stereo partly drawn) the binding response (% of control) was 241% (active).
`O=C(CCCn1c(=O)[nH]c2cc(Cl)ccc2c1=O)NCCN1CCN(c2ccccc2)CC1` gave a binding response (% of control) of 97%.
For `O=C(NCc1ccccc1Cl)c1csc2c1CCCCC2`, the binding response (% of control) was 93%.
For `Cc1ccc(-c2nc3ccccc3[nH]2)cc1NC(=O)c1sc2ccccc2c1Cl`, the binding response (% of control) was 98%.
Compound `Cc1cc(OCC(=O)NCC(O)c2ccccc2)c2c(C)c(C)c(=O)oc2c1` (stereo not drawn) has a binding response (% of control) of 100%.
For `Cc1ccc(CC2CC(=O)N(c3cc(C)ccc3C)C2=O)cc1` (stereo not drawn), the binding response (% of control) was 101%.
`COc1ccc(OC)c(S(=O)(=O)N2CCCC(C(=O)NCCc3ccccc3)C2)c1` (stereo not drawn) was tested, and the binding response (% of control) was 100%.
For `O=S(=O)(NCC1CC1)c1ccc(F)c(Cl)c1`, the binding response (% of control) was 97%.
`CCN(C(=O)COc1ccc(C(=O)c2ccccc2)cc1)c1ccccc1` gave a binding response (% of control) of 101%.
With `Cn1c(C(=O)NCCc2ccsc2)cc2c(=O)n(C)c3ccccc3c21` the binding response (% of control) was 97%.
`O=C(NCC1CCCCC1)c1cc(S(=O)(=O)N2CCCCC2)ccc1N1CCOCC1` was tested, and the binding response (% of control) was 4% [inhibitor] (active).
For `CC(C)c1nc2cc(C(=O)NC(C)c3cnn(C)c3)ccc2o1` (stereo not drawn), the binding response (% of control) was 104%.
In the case of `Cc1c(-c2ccccc2)cn2c1-c1ccc(C)n1CC2`, the binding response (% of control) is reported as 55% [inhibitor] (active).
`CCOC(=O)C1(CCOc2ccccc2)CCN(Cc2cc(OC)c(O)cc2Cl)CC1` showed a binding response (% of control) of 126%.
`O=C(OCc1cc2ccccc2[nH]c1=O)c1cccnc1` gave a binding response (% of control) of 109%.
For `c1ccc2c(c1)C(=NC1CCCCC1)NC2=NC1CCCCC1`, the binding response (% of control) was 145% (active).
Compound `CCCCN1C(N)=NC[C@@H]1CC1CCCCC1` has a binding response (% of control) of 119%.
Work on `O=C(c1ccccc1)c1ccc(C(=O)N2CCN(c3ccccc3)CC2)cc1` yielded a binding response (% of control) of 102%.
Compound `O=C(Nc1c2c(nn1-c1cccc(Cl)c1)CS(=O)(=O)C2)c1cccs1` has a binding response (% of control) of 81%.
With `CC(=O)Nc1ccc(C(=O)Nc2nc(-c3cc(C)n(Cc4ccccc4)c3C)cs2)cc1` the binding response (% of control) was 107%.
`Cc1cc(CN(C)C(=O)c2cc(COc3ccc(C)c(C)c3)on2)n[nH]1` showed a binding response (% of control) of 109%.
Work on `O=C(Nc1ccccc1)c1ccc2c(c1)OCCCO2` yielded a binding response (% of control) of 105%.
In the case of `CCOC(=O)c1c(-c2ccccc2)csc1NC(=S)NC(=O)c1ccccc1`, the binding response (% of control) is reported as 13% [inhibitor] (active).
For `CC(C)c1c(C(=O)N/N=C/c2ccccc2C(=O)O)nnn1-c1nonc1N`, the binding response (% of control) was 102%.
Compound `COc1ccccc1N1CCN(c2nc(C)cc(=O)[nH]2)CC1` has a binding response (% of control) of 107%.
With `CC(C)(C)NC(=O)Cn1cnc([N+](=O)[O-])n1` the binding response (% of control) was 2% [inhibitor] (active).
With `CCCNC(=O)NCc1ccc(N2CCCC2=O)cc1` the binding response (% of control) was 98%.
`Cc1ccccc1C1CC(c2cccs2)=NN1S(C)(=O)=O` (stereo not drawn) was tested, and the binding response (% of control) was 16% (active).
`COc1ccc(S(=O)(=O)NCCc2c[nH]c3ccccc23)cc1OC` gave a binding response (% of control) of 100%.
`O=C(CN1CCc2ccccc21)NC(c1ccccc1)c1ccccc1` showed a binding response (% of control) of 95%.
With `CC(Oc1cccc(Cl)c1)C(=O)NC1CC(C)(C)NC(C)(C)C1` (stereo not drawn) the binding response (% of control) was 107%.
Work on `COc1cccc(CN(C)CC(=O)Nc2ccccc2C(=O)Nc2ccccc2)c1` yielded a binding response (% of control) of 88%.
`N#Cc1c(Cl)nc(-c2cccnc2)nc1-c1ccccc1` gave a binding response (% of control) of 106%.
For `COC(=O)c1[nH]c2cccc(C)c2c1NC(=O)CN1CCCc2ccccc21`, the binding response (% of control) was 18% [inhibitor] (active).
Compound `O=C(O)CSc1nnc(-c2ccc3c(c2)OCO3)n1-c1ccccc1` has a binding response (% of control) of 102%.
`C#CCOCCOCCOCCNc1nc(N2CCN(C(=O)[C@H](CCC(=O)O)n3cc(C(N)CO)nn3)CC2)nc(N2CCN(C(=O)[C@H](CCCCN)n3cc(C(N)CC(C)C)nn3)CC2)n1` (stereo partly drawn) gave a binding response (% of control) of 69%.
`COC(=O)c1c(NC(=O)COC(=O)[C@@H](NS(=O)(=O)c2ccccc2)C(C)C)sc2c1CCC2` was tested, and the binding response (% of control) was 1% [inhibitor] (active).
For `COc1cccc(-c2cccc(NC(=O)C3CCN(C4CCC4)CC3)c2)c1`, the binding response (% of control) was 104%.
`O=C(Nc1cccc(-c2nc3ccccc3[nH]2)c1)c1ccc(C(=O)Nc2cccc(-c3nc4ccccc4[nH]3)c2)cc1` was tested, and the binding response (% of control) was 63% [inhibitor] (active).
`CC(C)(C)NC(=O)Cn1cnc2cc([N+](=O)[O-])ccc2c1=O` showed a binding response (% of control) of 88%.
Compound `COC(C[C@@H]1O[C@@H]1C(=O)[C@@H](C)OCc1ccccc1)OC` has a binding response (% of control) of 97%.
With `CN(C)c1ccc(/C=C2\NC(=S)N(Cc3ccccc3)C2=O)cc1` the binding response (% of control) was 72% [inhibitor] (active).
`COC(=O)C(C)NC(=O)COc1ccc2ccccc2c1` (stereo not drawn) showed a binding response (% of control) of 95%.
`COc1cc2ccccc2cc1C(=O)N(CCN(C)C)c1nc2c(F)cccc2s1` gave a binding response (% of control) of 113%.
`CN1C(=O)/C(=C\c2ccc(-c3ccccc3)o2)SC1=S` was tested, and the binding response (% of control) was 14% [inhibitor] (active).
In the case of `CC(C)Oc1ccc(CN2CCC(n3nccc3NC(=O)c3cccnc3)CC2)cc1`, the binding response (% of control) is reported as 142% (active).
In the case of `COc1ccc(SCCN2CCN(CC(C)C)CCC2=O)cc1`, the binding response (% of control) is reported as 131%.
With `C#CCOc1ccc(/C=C2/C(=O)ON=C2C)cc1OCC` the binding response (% of control) was 107%.
With `COc1cc(CC(=O)N2CCC(n3nccc3NC(=O)C3CC3)CC2)cc(OC)c1OC` the binding response (% of control) was 103%.
`COc1cc(NC(=O)C2=CC(c3ccc(C)cc3)=NS(=O)(=O)N2C)cc(OC)c1OC` gave a binding response (% of control) of 105%.
`CC(NS(=O)(=O)c1ccc(Br)cc1)C(=O)NCC1CCCO1` (stereo not drawn) gave a binding response (% of control) of 100%.
`Cc1ccc(CSCC2Nc3ccc(C(=O)N4CCN(c5ccc(F)cc5)CC4)cc3NC2=O)cc1` (stereo not drawn) gave a binding response (% of control) of 94%.
`Cc1ccc2c(c1)C1CN(C)CCC1N2C(=O)c1ccccc1NS(=O)(=O)c1ccc(F)cc1C` (stereo not drawn) was tested, and the binding response (% of control) was 98%.
`NS(=O)(=O)c1ccc(NC(=S)N2CCCC2)cc1` gave a binding response (% of control) of 100%.
Compound `Cc1cccc(C)c1NC(=O)N1CC(C)OC(C)C1` (stereo not drawn) has a binding response (% of control) of 107%.
`O=C(NCc1ccccc1)C1=C[C@@H](c2ccccc2)C[C@@H](OCCCCO)O1` gave a binding response (% of control) of 101%.
`COc1cc(NC(=O)c2cccnc2SC)cc(OC)c1` gave a binding response (% of control) of 101%.
`CCS(=O)(=O)C1=NSC2=NC(=O)/C(=C\c3cc(C)n(-c4cccc(OC)c4)c3C)C(=N)N21` was tested, and the binding response (% of control) was 98%.
For `CCN1CCN(CCNC(=O)c2ccc3c(c2)NC(=O)/C(=C\c2ccc(OC)c(OC)c2)S3)CC1`, the binding response (% of control) was 131%.
